14 sequences from the supplement of paper PMC6555819 can be followed below.

Test in all cases: PBM binding z-score (relative to random genomic background probes); higher = stronger binding; sequences stand for … in GC…GCGATTGACAGCGTAGAATGAAGG
Test [1] deals with RARb homodimer (NR concentration 270 nM). Summed up: (§1)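 Ligand-free nuclear receptor dimers were bound for 1 h to custom Agilent 4×180K protein-binding microarrays. Detection used antibodies against each partner (one per run). Binding z-scores rest on regression-normalized fluorescence, with random background probes as the reference.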
Test [2] relates to RARg:RXRa (NR concentration 270 nM, RXRa partner concentration 90 nM). Summed up:
as §1

Test [3] has as its system RARg homodimer (NR concentration 270 nM). Summed up: as §1
The test system of test [4] is RXRa DBDmut IVT, anti-RXR (DBD mutation: RXRa K156A/R161A, NR concentration 90 nM). In outline:
as §1

Test [5] deals with RXRa homodimer (NR concentration 180 nM). In outline: as §1
The subject of test [6] is THRa:RXRa (NR concentration 90 nM, RXRa partner concentration 90 nM). Summed up:
as §1

Test [7] deals with THRa homodimer (NR concentration 90 nM). Summed up:
as §1

The test system of test [8] is VDR homodimer (NR concentration 270 nM). Summed up: as §1

Turning to TCTATTAGTTGAAGGTCAACCGACGAGTCCGTTT, the PBM binding z-score turned out to be 4.21 in test [1]; 4.22 in test [2]; 4.39 in test [3]; 2.25 in test [4]; 4.15 in test [5]; 3.13 in test [6]. Besides, the PBM binding z-score was determined as 1.93 in test [7] and 3.45 in test [8].

Turning to TATTGTAGATCAACAGGAGGTTAAGAAAGATCGA, the PBM binding z-score is 0.682 in test [1]; 1 in test [2]; 0.791 in test [3]; -0.715 in test [4]; 0.924 in test [5]; 1.23 in test [6]. Also, the PBM binding z-score in test [7] was -0.471; in test [8] it was 0.107.

As to TTACCAAGGTGAGCTGAGGTCGTTGCTCCAACTC, the PBM binding z-score in test [1] worked out at 1.57; in test [2], 0.912; in test [3], 0.763; in test [4], 0.505; in test [5] it was 1.26; in test [6], 4.78. The PBM binding z-score came out at 2.1 in test [7] and 1.93 in test [8].

For the sequence TCTGCTAGGTCAGCTGGTCAGCTAACGAGCTGCC, the PBM binding z-score in test [1] was 2.62; in test [2], 3.42; in test [3] it was 4.27; in test [4], 0.17; in test [5], 1.51; in test [6], 1.8. Moreover, the results for the PBM binding z-score in test [7] and in test [8] were -0.216 and -1.3, respectively.

With AATACAGGGTCATCGTAGGCCAGTGTACGCACAG, the PBM binding z-score turned out to be 3.7 in test [1]; 5.65 in test [2]; 5.19 in test [3]; 3.59 in test [4]; 6.76 in test [5]; 4.57 in test [6]. The PBM binding z-score stood at 1.49 in test [7] and 2.98 in test [8].

As to TCTATTAGTAGATTAGGGCAACCGAAACAGCGGA, the PBM binding z-score in test [1] came out at 0.21; in test [2], 0.245; in test [3] it was 0.496; in test [4], 0.901; in test [5], 0.284; in test [6], 0.399. For the same sequence, the figures for the PBM binding z-score in test [7] and in test [8] were -0.319 and -0.419, respectively.

As for CGTCCACGGTCATAGGAGGTCAGTGAAGACAGAT, the PBM binding z-score stood at 3.91 in test [1]; 3.21 in test [2]; 3.97 in test [3]; 0.535 in test [4]; 2.05 in test [5]; 4.28 in test [6]. Also, the PBM binding z-score in test [7] is 0.603; in test [8] it was 1.18.

As to CCTACTGGACCATTCAGAGGTCATTGATCATATG, the PBM binding z-score in test [1] was 4.13; in test [2], 3.53; in test [3], 2.94; in test [4], 1.51; in test [5], 3.99; in test [6], 3.04. In addition, the PBM binding z-score came to 2.32 in test [7] and 4 in test [8].

Consider CCTAGCAGGCCAGGGTCACTTAAGCATTTCGCTT, for which the PBM binding z-score turned out to be 2.51 in test [1]; 2.93 in test [2]; 2.28 in test [3]; 0.27 in test [4]; 3.13 in test [5]; 2.67 in test [6]. The values for the PBM binding z-score in test [7] and in test [8] were 0.864 and 1.25, respectively.

Turning to AATACAGGGTCATTGTAGGCCAGAGTACGCACAG, the PBM binding z-score came out at 3.31 in test [1]; 5.16 in test [2]; 4.36 in test [3]; 4.12 in test [4]; 6.15 in test [5]; 4.59 in test [6]. Besides, the PBM binding z-score in test [7] is 0.994; in test [8] it was 3.75.

CGAACGAGGGCATTAGTTGATAGCAAATGCCGAT: the PBM binding z-score turned out to be 0.501 in test [1]; 0.774 in test [2]; 1.37 in test [3]; 2.96 in test [4]; 0.438 in test [5]; 0.5 in test [6]. Besides, the PBM binding z-score in test [7] was -0.321; in test [8], 1.64.

Turning to CCAGACAGGTGAAAGTTAACTCAGTCTGGTACGC, the PBM binding z-score in test [1] is 0.569; in test [2], 0.669; in test [3], 0.306; in test [4] it was -0.00485; in test [5], 1.2; in test [6] it was 0.251. In addition, the PBM binding z-score in test [7] was -0.579; in test [8], -0.235.

As for TCATATAGGTAAAGGTGAAAGGCGAACGATATGA, the PBM binding z-score stood at 1.51 in test [1]; 1.67 in test [2]; 1.39 in test [3]; 0.748 in test [4]; 2.24 in test [5]; 1.7 in test [6]. Moreover, the values for the PBM binding z-score in test [7] and in test [8] were -0.314 and -0.263, respectively.

For the sequence TCTTGTGGATCAGCAGGTTAAGAAAGCTGGCCAA, the PBM binding z-score in test [1] was 0.366; in test [2], -0.0321; in test [3], -0.331; in test [4], 0.589; in test [5], 0.119; in test [6] it was 0.227. Moreover, the PBM binding z-score in test [7] was -0.125; in test [8], 0.0128.
